High-throughput results (PubChem)
A selection: hits, their analogues and other compounds. The true share with any hit is near 3.4%.
CendR NRP1 mod: modulators of CendR peptide binding to NRP-1, primary screen, biochemical, fluorescence polarization, uHTS. Neuropilin-1 (Homo sapiens), O14786. FAM-RPARPAR peptide binding to NRP-1. inhibition, % at 25 µM. 0.85% of 360,000 active. AID 602438, 2012;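 active = inhibition or corrected inhibition above about 18%, plus a signal ratio from 0.5 to 1.5, limit read from the data, passing the limit was not always enough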
ADAM17 inh: ADAM17 inhibitors, primary screen, biochemical, QFRET. Disintegrin and metalloproteinase domain-containing protein 17 (Homo sapiens), P78536. recombinant ADAM17, EDANS/DABCYL FRET peptide cleavage. inhibition, % at 6.95 µM. 0.83% of 370,000 active. AID 720648, 2013;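 active = inhibition above the mean of compounds lying between control limits plus 3 SD, set per campaign, cut at about 8.5% in these data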;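 note: 0% = DMSO-only wells as the low control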
HGIII-sPLA2 inh: human group III sPLA2 inhibitors, primary screen, biochemical, QFRET, BODIPY PC-A2 liposome substrate; Group 3 secretory phospholipase A2 (Homo sapiens), Q9NZ20; QFRET BODIPY PC-A2 liposome hydrolysis, fluorescence; 0.56% of 370,000 active; inhibition, % at 12.2 µM; AID 743126, 2013;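 active = inhibition above mean plus 3 SD of compounds lying within the high and low control bounds, cut at about 19% in these data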;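 note: 0% = median of test compound wells and 100% = no enzyme DMSO wells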
proKLK7 act: proKLK7 zymogen activators, primary screen, biochemical, fluorescence intensity; Kallikrein-7 (Homo sapiens), P49862; purified proKLK7, EDANS-DABCYL substrate fluorescence; 100% is mature enzyme control, 0% vehicle; activation, % at 7 µM; 0.9% of 370,000 active;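 active = activation above the mean of all tested compounds plus 3 SD, computed per campaign excluding outliers beyond control limits, cut at about 13% in these data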
ADAM10 inh: human ADAM10 inhibitors, primary screen, biochemical, QFRET, HTS. Disintegrin and metalloproteinase domain-containing protein 10 (Homo sapiens), O14672. recombinant ADAM10, EDANS/DABCYL FRET peptide cleavage, 3 h. inhibition, % at 7 µM. 0.62% of 370,000 active;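 active = inhibition above a per-campaign cutoff equal to the mean of compounds falling between control-based bounds plus 3 SD, cut at about 20% in these data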;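 note: 0% = DMSO wells while the 100% control is not disclosed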
Target sequence (O14672 214-748 limits assumed): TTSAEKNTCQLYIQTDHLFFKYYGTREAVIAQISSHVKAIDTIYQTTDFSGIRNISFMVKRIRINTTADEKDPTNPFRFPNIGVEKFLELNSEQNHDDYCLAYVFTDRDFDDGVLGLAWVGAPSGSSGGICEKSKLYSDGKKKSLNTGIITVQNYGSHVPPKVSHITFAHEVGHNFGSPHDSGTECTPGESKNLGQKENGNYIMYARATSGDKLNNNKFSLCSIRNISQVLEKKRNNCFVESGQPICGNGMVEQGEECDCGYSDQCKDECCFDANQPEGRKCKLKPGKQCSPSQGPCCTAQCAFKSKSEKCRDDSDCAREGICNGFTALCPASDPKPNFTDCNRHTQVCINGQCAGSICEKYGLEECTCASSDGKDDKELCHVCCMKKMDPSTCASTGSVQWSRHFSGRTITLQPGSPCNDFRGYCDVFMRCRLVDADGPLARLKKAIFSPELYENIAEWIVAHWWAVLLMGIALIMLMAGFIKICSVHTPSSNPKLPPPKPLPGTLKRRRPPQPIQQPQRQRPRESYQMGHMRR
Starred values were filed as active, the others as inactive.

For COC(=O)C1=C(c2ccc(C(C)=O)cc2)C[C@@H]2CC[C@H]1N2C(=O)NCc1ccc2c(c1)OCO2 the results were CendR NRP1 mod 21*, ADAM17 inh -4, HGIII-sPLA2 inh 5, proKLK7 act 0 and ADAM10 inh -8.
For CC(=O)OC1CC[C@]2(C#N)[C@H]3CC[C@]4(C)[C@H](C5C=CC(=O)O5)CCC4(O)C3CCC2(O)C1 (stereo partly specified) the results were CendR NRP1 mod 22*, ADAM17 inh -2, HGIII-sPLA2 inh 0, proKLK7 act 0 and ADAM10 inh 0.
`Cc1ccc(N2Cc3ccccc3-n3nncc3C2)cc1` gave ADAM17 inh 3, HGIII-sPLA2 inh 3, proKLK7 act 0 and ADAM10 inh -5.
`COC(=O)C1=C(c2cccc(C#N)c2)C[C@@H]2CC[C@H]1N2C(=O)NCCO` gave CendR NRP1 mod 29*, ADAM17 inh -1, HGIII-sPLA2 inh 12, proKLK7 act 0 and ADAM10 inh -8.
`O=S(=O)(c1cc(Cl)cc(Cl)c1)N1Cc2cc(-c3ccccc3)ccc2-n2nncc2C1` gave CendR NRP1 mod 23*, ADAM17 inh -3, HGIII-sPLA2 inh 6, proKLK7 act -1 and ADAM10 inh -13.
Screening COC(=O)C1=C(c2ccc(F)cc2OCc2ccccc2)C[C@@H]2CC[C@H]1N2C(=O)NCc1cccc(OC)c1 returned CendR NRP1 mod 14, ADAM17 inh 0, HGIII-sPLA2 inh -13, proKLK7 act 0 and ADAM10 inh 17.
CCC1(OC(=O)CN)C(=O)OCc2c1cc1n(c2=O)Cc2cc3ccccc3nc2-1 (stereo unspecified) was read as CendR NRP1 mod 9.
For O=C(NCCN1CCC2(CC1)C(=O)NCN2c1ccccc1)c1ccccc1C(F)(F)F the results were ADAM17 inh -2, HGIII-sPLA2 inh 4, proKLK7 act 0 and ADAM10 inh -8.
COc1ccc(-n2c(/C=C/c3ccc(O)c(OC)c3)nc3ccccc3c2=O)cc1 was read as CendR NRP1 mod -53, ADAM17 inh -8, HGIII-sPLA2 inh -26, proKLK7 act -1 and ADAM10 inh -28.
For Cc1ccc(-c2cc(-c3ccccc3)cc(-c3ccccc3)[n+]2-c2ccccc2C(=O)O)cc1 the results were CendR NRP1 mod 26*, ADAM17 inh -145, HGIII-sPLA2 inh -3, proKLK7 act 3 and ADAM10 inh inactive.
`CN(C)[C@@H]1C(=O)C(C(N)=O)=C(O)[C@@]2(O)C(=O)C3=C(O)c4c(O)cccc4[C@@](C)(O)C3C[C@@H]12` (stereo partly specified) gave CendR NRP1 mod -5, ADAM17 inh 0, HGIII-sPLA2 inh -9, proKLK7 act -1 and ADAM10 inh 0.
COc1ccc(-c2cc(=Nc3ccccc3)c3cc(C)ccc3o2)cc1 was read as CendR NRP1 mod -5, ADAM17 inh inactive, HGIII-sPLA2 inh -13, proKLK7 act -14 and ADAM10 inh inactive.
CCC1CN1P(=O)(Oc1ccc(Cl)cc1)N1CC1CC (stereo unspecified) was read as CendR NRP1 mod 34*, ADAM17 inh -1, HGIII-sPLA2 inh 5, proKLK7 act 0 and ADAM10 inh 8.
`O=P(O)(O)CN1CCNCCN(CP(=O)(O)O)CCNCC1` gave CendR NRP1 mod 30*, ADAM17 inh 0, HGIII-sPLA2 inh -6, proKLK7 act 0 and ADAM10 inh 8.
Cc1nc2c(c(C)nn2-c2ccccc2)c(C)c1CCC(=O)N1CCC2(CC1)OCCO2 was read as CendR NRP1 mod 51*.
For C#CCCC[C@@H]1OC(=O)CNC(=O)C([C@@H](C)CC)NC(=O)[C@@H]2CCCN2C(=O)C([C@@H](C)CC)OC(=O)[C@H](Cc2ccccc2)N(C)C(=O)[C@H](C(C)C)NC(=O)C1(C)C (stereo partly specified) the results were CendR NRP1 mod 0, ADAM17 inh -1, HGIII-sPLA2 inh -5, proKLK7 act 1 and ADAM10 inh 3.
For COC(=O)C1=C(c2ccc(Cl)c(C(F)(F)F)c2)C[C@@H]2CC[C@H]1N2C(=O)NCCNC(C)=O the results were CendR NRP1 mod 24*, ADAM17 inh -3, HGIII-sPLA2 inh 7, proKLK7 act 0 and ADAM10 inh 2.
